# In paper PMC7862700, “An all-to-all approach to the identification of sequence-specific readers for epigenetic DNA modifications on cytosine”:
# Tests used:
# Test in all cases: DAPPL (digital affinity profiling via proximity ligation, sequencing); 10 mM Tris-HCl pH 7.5, 50 mM NaCl, 1 mM DTT, 4% glycerol, room temperature, 30 min; GST-TFs on glutathione beads, 16-mer random dsDNA library, 0.1% formaldehyde crosslink after washing; high values mean tight binding
# FLI1 = molecular target: T1, FLI1 (Homo sapiens, UniProt Q01543 1-452); conditions: protein: recombinant; tags: N-terminal GST; dsDNA, one strand shown
# T1 sequence: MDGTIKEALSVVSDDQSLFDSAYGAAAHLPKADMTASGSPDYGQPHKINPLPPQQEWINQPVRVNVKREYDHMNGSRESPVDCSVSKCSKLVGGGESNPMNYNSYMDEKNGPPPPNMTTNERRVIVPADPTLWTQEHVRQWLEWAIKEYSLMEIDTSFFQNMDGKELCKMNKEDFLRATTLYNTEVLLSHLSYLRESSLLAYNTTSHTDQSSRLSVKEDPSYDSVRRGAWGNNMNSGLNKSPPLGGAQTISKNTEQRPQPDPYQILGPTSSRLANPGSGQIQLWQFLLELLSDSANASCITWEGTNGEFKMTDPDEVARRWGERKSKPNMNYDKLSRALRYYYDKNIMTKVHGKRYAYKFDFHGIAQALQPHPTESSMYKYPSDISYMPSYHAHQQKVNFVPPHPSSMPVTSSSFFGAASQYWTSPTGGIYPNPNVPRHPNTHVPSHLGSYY
# In short: (§1)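 Each value of binding signal is a hexamer's read frequency for a factor divided by the same hexamer's frequency in the tag-only sample. Barcoded, bead-captured GST fusions of human transcription factors made in yeast were pooled with that sample and incubated with 200 nmole of a random double-stranded 16-mer DNA library in Tris/NaCl/DTT/glycerol buffer at room temperature for 30 min. Washing, 0.1% formaldehyde crosslinking, proximity ligation, PCR and Illumina NextSeq500 sequencing followed.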
# ELK1 = molecular target: T2, ELK1 (Homo sapiens, UniProt P19419 1-428); conditions: protein: recombinant; tags: N-terminal GST; dsDNA, one strand shown
# T2 sequence: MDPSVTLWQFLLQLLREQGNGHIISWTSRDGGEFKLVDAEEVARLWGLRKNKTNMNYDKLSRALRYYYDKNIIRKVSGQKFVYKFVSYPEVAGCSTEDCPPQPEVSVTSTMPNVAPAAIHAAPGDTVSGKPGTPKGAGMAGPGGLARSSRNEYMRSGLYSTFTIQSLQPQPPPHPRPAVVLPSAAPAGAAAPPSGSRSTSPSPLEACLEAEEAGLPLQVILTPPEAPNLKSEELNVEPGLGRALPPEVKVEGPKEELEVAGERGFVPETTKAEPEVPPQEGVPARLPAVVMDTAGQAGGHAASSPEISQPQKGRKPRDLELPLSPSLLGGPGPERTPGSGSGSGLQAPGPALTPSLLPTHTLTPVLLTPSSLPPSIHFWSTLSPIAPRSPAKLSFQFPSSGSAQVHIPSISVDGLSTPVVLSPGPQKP
# In short: as §1
# GABPA = molecular target: T3, GABPA (Homo sapiens, UniProt Q06546 1-454); conditions: protein: recombinant; tags: N-terminal GST; dsDNA, one strand shown
# T3 sequence: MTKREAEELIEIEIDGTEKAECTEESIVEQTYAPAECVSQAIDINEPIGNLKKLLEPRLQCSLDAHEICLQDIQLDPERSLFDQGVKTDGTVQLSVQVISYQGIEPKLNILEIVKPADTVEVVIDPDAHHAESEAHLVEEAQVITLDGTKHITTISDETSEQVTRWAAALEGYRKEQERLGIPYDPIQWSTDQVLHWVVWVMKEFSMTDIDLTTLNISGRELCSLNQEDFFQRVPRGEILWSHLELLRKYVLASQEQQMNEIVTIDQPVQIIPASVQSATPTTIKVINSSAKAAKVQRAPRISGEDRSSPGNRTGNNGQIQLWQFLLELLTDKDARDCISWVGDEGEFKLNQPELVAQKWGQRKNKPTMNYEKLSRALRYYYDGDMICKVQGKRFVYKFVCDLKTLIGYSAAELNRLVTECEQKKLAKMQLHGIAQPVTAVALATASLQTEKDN
# In short: as §1
# ERG = molecular target: T4, ERG (Homo sapiens, UniProt P11308 1-479); conditions: protein: recombinant; tags: N-terminal GST; dsDNA, one strand shown
# T4 sequence: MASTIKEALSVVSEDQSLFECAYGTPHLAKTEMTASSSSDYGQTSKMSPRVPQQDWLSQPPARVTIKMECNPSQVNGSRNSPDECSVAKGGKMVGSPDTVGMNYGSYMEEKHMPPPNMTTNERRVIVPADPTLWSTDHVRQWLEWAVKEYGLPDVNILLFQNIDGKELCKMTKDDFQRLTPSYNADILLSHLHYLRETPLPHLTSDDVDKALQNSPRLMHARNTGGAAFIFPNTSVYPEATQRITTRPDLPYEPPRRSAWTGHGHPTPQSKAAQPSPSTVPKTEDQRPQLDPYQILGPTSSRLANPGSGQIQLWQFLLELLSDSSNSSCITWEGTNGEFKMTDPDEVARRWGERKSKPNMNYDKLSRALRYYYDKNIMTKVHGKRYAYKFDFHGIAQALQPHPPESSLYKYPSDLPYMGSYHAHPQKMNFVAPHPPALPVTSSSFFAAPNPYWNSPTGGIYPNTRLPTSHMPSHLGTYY
# In short: as §1
# ELF1 = ELF1 (Homo sapiens, UniProt P32519 1-619); conditions: protein: recombinant; tags: N-terminal GST; dsDNA, one strand shown
# In short: as §1
# EHF = molecular target: T5, EHF (Homo sapiens, UniProt Q9NZC4 1-300); conditions: protein: recombinant; tags: N-terminal GST; dsDNA, one strand shown
# T5 sequence: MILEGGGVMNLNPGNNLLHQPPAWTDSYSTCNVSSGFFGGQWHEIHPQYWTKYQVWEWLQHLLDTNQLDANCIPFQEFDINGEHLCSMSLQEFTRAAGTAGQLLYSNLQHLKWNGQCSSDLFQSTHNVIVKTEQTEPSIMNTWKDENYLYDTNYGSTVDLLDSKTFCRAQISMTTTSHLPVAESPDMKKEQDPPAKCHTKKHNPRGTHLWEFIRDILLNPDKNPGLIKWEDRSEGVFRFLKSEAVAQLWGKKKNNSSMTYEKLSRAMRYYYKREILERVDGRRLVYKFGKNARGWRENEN
# In short: as §1
# SPI1 = SPI1 (Homo sapiens, UniProt P17947 1-270); conditions: protein: recombinant; tags: N-terminal GST; dsDNA, one strand shown
# In short: as §1
# SPIB = SPIB (Homo sapiens, UniProt Q01892 1-262); conditions: protein: recombinant; tags: N-terminal GST; dsDNA, one strand shown
# In short: as §1
# ELK3 = molecular target: T6, ELK3 (Homo sapiens, UniProt P41970 1-407); conditions: protein: recombinant; tags: N-terminal GST; dsDNA, one strand shown
# T6 sequence: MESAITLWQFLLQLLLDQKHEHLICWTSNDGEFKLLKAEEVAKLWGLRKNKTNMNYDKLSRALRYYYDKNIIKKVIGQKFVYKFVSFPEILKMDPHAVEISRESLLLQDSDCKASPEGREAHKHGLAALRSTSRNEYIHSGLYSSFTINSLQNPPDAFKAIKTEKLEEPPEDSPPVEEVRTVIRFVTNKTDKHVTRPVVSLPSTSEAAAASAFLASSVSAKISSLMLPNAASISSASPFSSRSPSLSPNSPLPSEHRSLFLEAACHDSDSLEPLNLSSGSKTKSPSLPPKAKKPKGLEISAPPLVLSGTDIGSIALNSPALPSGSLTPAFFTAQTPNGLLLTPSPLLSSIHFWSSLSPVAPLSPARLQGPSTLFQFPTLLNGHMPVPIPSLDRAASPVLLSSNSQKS
# In short: as §1
# FEV = molecular target: T7, FEV (Homo sapiens, UniProt Q99581 1-238); conditions: protein: recombinant; tags: N-terminal GST; dsDNA, one strand shown
# T7 sequence: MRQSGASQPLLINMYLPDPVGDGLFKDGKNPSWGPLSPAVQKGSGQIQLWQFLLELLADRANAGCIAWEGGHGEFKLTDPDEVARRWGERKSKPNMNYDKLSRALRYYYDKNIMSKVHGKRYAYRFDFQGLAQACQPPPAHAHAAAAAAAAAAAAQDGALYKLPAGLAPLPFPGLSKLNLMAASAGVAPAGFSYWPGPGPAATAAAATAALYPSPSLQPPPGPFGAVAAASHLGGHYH
# In short: as §1
# ETV5 = ETV5 (Homo sapiens, UniProt P41161 1-510); conditions: protein: recombinant; tags: N-terminal GST; dsDNA, one strand shown
# In short: as §1
# HSF1 = HSF1 (Homo sapiens, UniProt Q00613 1-529); conditions: protein: recombinant; tags: N-terminal GST; chain copies: 3; dsDNA, one strand shown
# In short: as §1
# SPIC = molecular target: T8, SPIC (Homo sapiens, UniProt Q8N5J4 1-248); conditions: protein: recombinant; tags: N-terminal GST; dsDNA, one strand shown
# T8 sequence: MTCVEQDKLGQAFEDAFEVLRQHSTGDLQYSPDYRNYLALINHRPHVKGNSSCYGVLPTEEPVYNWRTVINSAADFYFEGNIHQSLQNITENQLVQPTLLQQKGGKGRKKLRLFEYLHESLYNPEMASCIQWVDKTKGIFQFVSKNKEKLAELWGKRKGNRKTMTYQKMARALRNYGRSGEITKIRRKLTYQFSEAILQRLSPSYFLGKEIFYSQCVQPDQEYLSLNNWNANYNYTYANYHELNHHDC
# In short: as §1
# ELF4 = ELF4 (Homo sapiens, UniProt Q99607 1-663); conditions: protein: recombinant; tags: N-terminal GST; dsDNA, one strand shown
# In short: as §1
# ELK4 = molecular target: T9, ELK4 (Homo sapiens, UniProt P28324-2 1-405); conditions: protein: recombinant; tags: N-terminal GST; dsDNA, one strand shown
# T9 sequence: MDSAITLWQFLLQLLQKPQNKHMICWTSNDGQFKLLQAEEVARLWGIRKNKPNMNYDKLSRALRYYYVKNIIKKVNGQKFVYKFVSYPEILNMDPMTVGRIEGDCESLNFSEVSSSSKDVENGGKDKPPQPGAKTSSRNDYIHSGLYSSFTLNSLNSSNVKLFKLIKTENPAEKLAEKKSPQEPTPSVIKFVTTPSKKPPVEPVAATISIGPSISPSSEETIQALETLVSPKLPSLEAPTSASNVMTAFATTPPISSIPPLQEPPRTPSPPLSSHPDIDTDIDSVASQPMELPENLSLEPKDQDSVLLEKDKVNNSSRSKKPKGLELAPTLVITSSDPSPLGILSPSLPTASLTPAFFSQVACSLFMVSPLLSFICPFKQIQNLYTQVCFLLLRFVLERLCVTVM
# In short: as §1
# ETV2 = molecular target: T10, ETV2 (Homo sapiens, UniProt O00321 1-342); conditions: protein: recombinant; tags: N-terminal GST; dsDNA, one strand shown
# T10 sequence: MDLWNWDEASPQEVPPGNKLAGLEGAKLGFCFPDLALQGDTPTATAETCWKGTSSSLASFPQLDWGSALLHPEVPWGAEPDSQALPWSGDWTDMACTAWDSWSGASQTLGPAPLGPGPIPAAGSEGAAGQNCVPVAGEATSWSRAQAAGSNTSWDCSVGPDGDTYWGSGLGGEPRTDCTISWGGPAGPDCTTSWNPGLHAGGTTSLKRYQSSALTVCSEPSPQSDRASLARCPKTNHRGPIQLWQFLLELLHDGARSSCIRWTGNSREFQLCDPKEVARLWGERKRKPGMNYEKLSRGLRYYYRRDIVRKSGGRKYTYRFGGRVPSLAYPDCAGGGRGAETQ
# In short: as §1
# ELF3 = molecular target: T11, ELF3 (Homo sapiens, UniProt P78545 1-371); conditions: protein: recombinant; tags: N-terminal GST; dsDNA, one strand shown
# T11 sequence: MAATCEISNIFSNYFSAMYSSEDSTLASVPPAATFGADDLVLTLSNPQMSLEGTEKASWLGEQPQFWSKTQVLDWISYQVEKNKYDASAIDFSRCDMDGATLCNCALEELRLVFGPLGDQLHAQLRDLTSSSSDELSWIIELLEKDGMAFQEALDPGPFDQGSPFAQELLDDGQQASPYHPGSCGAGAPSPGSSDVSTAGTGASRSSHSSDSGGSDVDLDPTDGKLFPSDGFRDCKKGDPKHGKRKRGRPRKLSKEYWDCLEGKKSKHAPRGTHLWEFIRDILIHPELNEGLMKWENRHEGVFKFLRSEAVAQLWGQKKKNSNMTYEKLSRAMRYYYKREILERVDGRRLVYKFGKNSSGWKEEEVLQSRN
# In short: as §1
# CRX = CRX (Homo sapiens, UniProt O43186 1-299); conditions: protein: recombinant; tags: N-terminal GST; dsDNA, one strand shown
# In short: as §1
# ETV1 = ETV1 (Homo sapiens, UniProt P50549 1-477); conditions: protein: recombinant; tags: N-terminal GST; dsDNA, one strand shown
# In short: as §1
# Chain of CRX (O43186 whole entry): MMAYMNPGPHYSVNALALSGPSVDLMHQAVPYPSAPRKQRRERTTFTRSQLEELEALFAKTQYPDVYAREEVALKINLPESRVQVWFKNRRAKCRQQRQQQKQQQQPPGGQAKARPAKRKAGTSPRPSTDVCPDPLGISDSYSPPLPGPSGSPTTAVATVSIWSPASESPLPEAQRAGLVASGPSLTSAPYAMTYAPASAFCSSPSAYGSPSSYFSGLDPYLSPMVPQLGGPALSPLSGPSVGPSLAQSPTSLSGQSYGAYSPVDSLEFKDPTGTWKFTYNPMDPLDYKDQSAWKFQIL
# Chain of ETV5 (P41161 whole entry): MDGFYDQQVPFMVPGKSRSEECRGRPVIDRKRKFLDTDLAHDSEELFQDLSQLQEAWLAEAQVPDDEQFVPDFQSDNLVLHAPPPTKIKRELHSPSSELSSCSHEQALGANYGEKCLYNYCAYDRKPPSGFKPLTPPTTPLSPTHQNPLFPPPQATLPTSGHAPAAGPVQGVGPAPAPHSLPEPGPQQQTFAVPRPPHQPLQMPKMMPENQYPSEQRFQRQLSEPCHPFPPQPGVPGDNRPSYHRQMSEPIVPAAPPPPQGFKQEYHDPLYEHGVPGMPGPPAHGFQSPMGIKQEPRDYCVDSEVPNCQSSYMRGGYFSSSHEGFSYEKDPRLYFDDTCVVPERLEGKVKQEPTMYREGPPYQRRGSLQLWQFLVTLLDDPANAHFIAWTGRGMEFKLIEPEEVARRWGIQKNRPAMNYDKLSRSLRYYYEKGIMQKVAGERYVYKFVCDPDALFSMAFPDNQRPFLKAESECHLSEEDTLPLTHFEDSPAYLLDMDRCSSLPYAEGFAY
# Chain of HSF1 (Q00613 whole entry): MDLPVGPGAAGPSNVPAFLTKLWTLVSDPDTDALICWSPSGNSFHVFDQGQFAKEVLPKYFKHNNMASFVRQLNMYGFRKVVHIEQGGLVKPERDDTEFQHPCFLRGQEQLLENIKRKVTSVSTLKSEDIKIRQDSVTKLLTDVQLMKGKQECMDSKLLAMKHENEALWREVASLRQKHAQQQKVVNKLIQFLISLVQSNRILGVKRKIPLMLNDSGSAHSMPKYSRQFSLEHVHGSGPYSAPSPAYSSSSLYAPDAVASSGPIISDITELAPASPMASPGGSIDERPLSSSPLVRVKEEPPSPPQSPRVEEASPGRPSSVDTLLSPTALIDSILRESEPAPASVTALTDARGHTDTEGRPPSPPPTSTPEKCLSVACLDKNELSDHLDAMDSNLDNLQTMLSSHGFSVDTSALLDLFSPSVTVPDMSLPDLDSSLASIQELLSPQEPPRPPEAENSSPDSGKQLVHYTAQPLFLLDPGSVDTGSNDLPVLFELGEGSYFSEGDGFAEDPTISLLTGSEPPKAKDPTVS
# Chain of ELF4 (Q99607 whole entry): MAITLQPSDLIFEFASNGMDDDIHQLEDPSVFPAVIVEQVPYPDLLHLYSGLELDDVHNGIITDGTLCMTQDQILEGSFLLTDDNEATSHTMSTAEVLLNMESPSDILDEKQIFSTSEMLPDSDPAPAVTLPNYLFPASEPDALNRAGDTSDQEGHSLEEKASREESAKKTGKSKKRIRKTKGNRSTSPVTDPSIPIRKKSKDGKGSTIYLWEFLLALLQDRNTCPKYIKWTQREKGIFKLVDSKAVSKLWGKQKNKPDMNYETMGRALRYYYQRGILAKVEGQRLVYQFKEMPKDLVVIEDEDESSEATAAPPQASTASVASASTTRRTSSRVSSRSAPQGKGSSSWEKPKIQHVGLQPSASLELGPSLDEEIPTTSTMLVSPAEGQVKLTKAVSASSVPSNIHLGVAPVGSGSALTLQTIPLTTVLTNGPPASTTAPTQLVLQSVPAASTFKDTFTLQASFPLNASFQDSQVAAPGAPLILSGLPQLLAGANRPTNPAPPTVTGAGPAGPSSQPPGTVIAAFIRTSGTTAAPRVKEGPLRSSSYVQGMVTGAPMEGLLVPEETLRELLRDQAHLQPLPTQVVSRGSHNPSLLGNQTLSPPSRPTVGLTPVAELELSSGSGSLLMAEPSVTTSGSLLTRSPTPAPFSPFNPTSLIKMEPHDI
# Chain of ETV1 (P50549 whole entry): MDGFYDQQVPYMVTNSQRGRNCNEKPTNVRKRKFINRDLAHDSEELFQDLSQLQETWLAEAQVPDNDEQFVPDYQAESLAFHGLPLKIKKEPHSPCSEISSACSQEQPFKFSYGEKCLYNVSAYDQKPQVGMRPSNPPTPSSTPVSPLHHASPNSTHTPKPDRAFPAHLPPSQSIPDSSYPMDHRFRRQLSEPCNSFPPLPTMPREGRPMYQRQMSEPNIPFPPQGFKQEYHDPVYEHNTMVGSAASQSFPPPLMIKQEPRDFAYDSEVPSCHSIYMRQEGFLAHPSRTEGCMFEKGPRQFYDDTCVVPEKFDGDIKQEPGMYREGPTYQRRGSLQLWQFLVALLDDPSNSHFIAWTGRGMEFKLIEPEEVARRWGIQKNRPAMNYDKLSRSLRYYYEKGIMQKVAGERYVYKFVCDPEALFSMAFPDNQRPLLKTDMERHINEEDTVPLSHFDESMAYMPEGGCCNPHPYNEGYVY
# Chain of ELF1 (P32519 whole entry): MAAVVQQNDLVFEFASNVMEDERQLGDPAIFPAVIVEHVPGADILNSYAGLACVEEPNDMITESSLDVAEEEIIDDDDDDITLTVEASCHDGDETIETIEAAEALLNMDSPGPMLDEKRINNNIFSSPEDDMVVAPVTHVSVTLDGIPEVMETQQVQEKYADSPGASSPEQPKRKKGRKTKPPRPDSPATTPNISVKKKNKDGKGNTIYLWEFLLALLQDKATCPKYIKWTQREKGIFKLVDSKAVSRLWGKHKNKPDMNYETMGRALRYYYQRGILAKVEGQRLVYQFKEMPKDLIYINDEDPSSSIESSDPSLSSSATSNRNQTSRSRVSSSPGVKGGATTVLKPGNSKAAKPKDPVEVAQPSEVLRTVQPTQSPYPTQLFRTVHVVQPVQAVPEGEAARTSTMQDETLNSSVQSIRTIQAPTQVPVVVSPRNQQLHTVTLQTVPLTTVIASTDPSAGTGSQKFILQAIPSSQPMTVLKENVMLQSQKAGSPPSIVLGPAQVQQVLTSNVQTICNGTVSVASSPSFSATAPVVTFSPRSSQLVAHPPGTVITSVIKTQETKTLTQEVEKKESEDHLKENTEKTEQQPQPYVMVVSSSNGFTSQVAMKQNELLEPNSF
# Chain of SPIB (Q01892 whole entry): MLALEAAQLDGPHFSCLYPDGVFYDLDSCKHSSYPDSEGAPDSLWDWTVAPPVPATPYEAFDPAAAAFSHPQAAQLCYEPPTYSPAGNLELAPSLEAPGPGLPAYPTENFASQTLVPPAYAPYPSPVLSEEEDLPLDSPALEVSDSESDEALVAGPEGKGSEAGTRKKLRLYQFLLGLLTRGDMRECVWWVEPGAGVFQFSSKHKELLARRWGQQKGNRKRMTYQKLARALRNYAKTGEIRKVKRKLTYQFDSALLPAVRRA
sequence,measurement,setting,value
TTCCCG,binding signal,FLI1,"1.8 fold enrichment (6-mer frequency, TF over GST control)"
same,binding signal,ELK1,"1.73 fold enrichment (6-mer frequency, TF over GST control)"
same,binding signal,GABPA,"1.93 fold enrichment (6-mer frequency, TF over GST control)"
same,binding signal,ERG,"2.03 fold enrichment (6-mer frequency, TF over GST control)"
same,binding signal,ELF1,"1.82 fold enrichment (6-mer frequency, TF over GST control)"
same,binding signal,EHF,"1.98 fold enrichment (6-mer frequency, TF over GST control)"
same,binding signal,SPI1,"2.02 fold enrichment (6-mer frequency, TF over GST control)"
same,binding signal,SPIB,"2.17 fold enrichment (6-mer frequency, TF over GST control)"
same,binding signal,ELK3,"1.78 fold enrichment (6-mer frequency, TF over GST control)"
same,binding signal,FEV,"1.85 fold enrichment (6-mer frequency, TF over GST control)"
same,binding signal,ETV5,"2.08 fold enrichment (6-mer frequency, TF over GST control)"
same,binding signal,HSF1,"2.46 fold enrichment (6-mer frequency, TF over GST control)"
same,binding signal,SPIC,"1.91 fold enrichment (6-mer frequency, TF over GST control)"
same,binding signal,ELF4,"1.73 fold enrichment (6-mer frequency, TF over GST control)"
same,binding signal,ELK4,"1.69 fold enrichment (6-mer frequency, TF over GST control)"
same,binding signal,ETV2,"1.87 fold enrichment (6-mer frequency, TF over GST control)"
same,binding signal,ELF3,"1.64 fold enrichment (6-mer frequency, TF over GST control)"
same,binding signal,CRX,"1.7 fold enrichment (6-mer frequency, TF over GST control)"
same,binding signal,ETV1,"1.88 fold enrichment (6-mer frequency, TF over GST control)"
